# Bioassay records (PubChem)
# Only some compounds are listed: those with a hit (about 7.5% of all), similar ones and a draw of the others.
# Rab9 prom act: Rab9 promoter activation; Huh7 Rab9 promoter-luciferase reporter, luminescence, 24 h; Potency, µM (doses to about 9.22 µM), for the others: top-dose activation, negative = inhibition, most hits filed as activators; 320,000 compounds, 2.8% hits; AID 485297; note: % of control where 0% means no effect; nearly all actives have a fitted effect of over 60% in size
#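 Luciferase signal after 10 min detection reagent at ambient indicates Rab9 promoter upregulation; stably transfected Huh7 cells were treated 24 h with compound in DMSO at 37 °C, 5% CO2.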
# NPC1 prom act: activators of NPC1 promoter; 320,000 compounds, 2.4% hits; Huh7 NPC1 promoter luciferase reporter, 24 h; Potency, µM (doses to about 9.22 µM), for the others: at the top dose activation, actives largely listed as activators; note: % of control where 0% means no effect; nearly all actives have a fitted effect of over 60% in size
#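 Readout is luciferase luminescence, reflecting NPC1 promoter activation in stably transfected Huh7 cells after 24 h compound exposure at 37 °C in reduced-serum medium with 10% FBS.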
# SMN2 splice up: increases expression of the SMN2 splice variant; HEK293 SMN2-luciferase splicing reporter, luminescence, 30-36 h; Potency, µM (titrated, usually from 46.1 µM), for inactives: at the top dose activity change, positive = activation, actives largely listed as activators; 210,000 compounds, 2.8% hits; AID 1458; note: % of control where 0% means no effect; nearly all actives have a fitted effect of over 55% in size
#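 HEK293 cells carry an SMN2 minigene-luciferase reporter in which exon 7 inclusion puts luciferase in frame. Cells were seeded at 2000 cells/well, attached for 10-12 hours, then exposed to compounds for 30-36 hours at 37C before ONE-Glo luminescence.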
# ELG1 genotox: inducers of genotoxicity in HEK293T ELG1-luciferase cells | HEK293T ELG1-luciferase reporter, luminescence, 16 h | Potency, µM (top dose mostly 46 µM), inactives show top-dose activity change, positive = activation, usual class: activators | 330,000 compounds, 1.3% hits; note: % of control where 0% means no effect; nearly all actives have a fitted effect of over 60% in size
#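 16 hr compound incubation (37 °C, 5% CO2) of HEK293T cells carrying luciferase-tagged ELG1; luciferase then measured by ONE-Glo luminescence after 30 min at RT.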
# FLuc modulator: firefly luciferase modulation, counter-screen for miR-21 project. 360,000 compounds, 6.9% hits. P08659. Potency, µM (doses to about 57.5 µM), for the others: at the highest dose activity change, negative = inhibition, usual class: inhibitors. purified FLuc, Km substrates, luminescence inhibition;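 note: plate controls were vehicle for no effect and reference inhibitor for full effect; nearly all actives have a fitted effect of over 55% in size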
# Target sequence (P08659 whole entry, looked up): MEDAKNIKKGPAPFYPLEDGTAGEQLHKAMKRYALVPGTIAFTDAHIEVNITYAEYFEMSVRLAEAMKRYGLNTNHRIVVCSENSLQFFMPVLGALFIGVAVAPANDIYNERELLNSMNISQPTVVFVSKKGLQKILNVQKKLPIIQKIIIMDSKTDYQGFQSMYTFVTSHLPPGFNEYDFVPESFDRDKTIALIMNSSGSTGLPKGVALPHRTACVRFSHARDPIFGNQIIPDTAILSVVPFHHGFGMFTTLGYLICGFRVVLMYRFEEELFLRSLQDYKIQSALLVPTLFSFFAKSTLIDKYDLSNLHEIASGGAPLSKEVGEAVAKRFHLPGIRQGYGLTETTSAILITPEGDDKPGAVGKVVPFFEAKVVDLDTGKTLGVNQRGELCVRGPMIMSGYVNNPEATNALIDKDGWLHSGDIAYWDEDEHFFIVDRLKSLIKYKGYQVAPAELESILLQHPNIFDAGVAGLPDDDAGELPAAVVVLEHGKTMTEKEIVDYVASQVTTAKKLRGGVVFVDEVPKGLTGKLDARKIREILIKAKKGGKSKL
#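 Biochemical qHTS of compounds, final roughly 60 µM downward over six points, against 10 nM purified firefly luciferase using Km concentrations of substrates (10 uM D-luciferin, 10 uM ATP) in Tris acetate pH 7.5 buffer; luminescence output.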
# Luc counter: blocks Kinase-Glo luciferase, a counter-screen artifact; AID 1379; 200,000 compounds, 0.28% hits; Potency, µM (highest dose often 38.3 µM), for inactives: at the top dose activity change, negative = inhibition, actives largely listed as inhibitors; Q27757; Kinase-Glo luciferase, ATP luminescence, 8 min; note: % is set by controls: 0 for no effect and ±100 for the full control effect; nearly all actives have a fitted effect of over 60% in size
#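 Compounds were added to a substrate mix at pH 7.2 (50 mM imidazole, 10 uM ATP, within the enzyme's linear range), followed by Kinase-Glo detection reagent; luminescence was measured after 8 minutes at ambient temperature.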
# Active calls of the source: *; ? = inconclusive; . = no result given. Calls come from the whole dose curve; as a rule, active = well fitted curve in the direction sought with a large enough effect; inconclusive = small, poorly fitted or top-dose-only effect, or another doubt; inactive = no such curve, though single readings can be large; an effect the other way counts as inactive or inconclusive. Potency is the fitted concentration of half-maximal effect.
SMILES,Rab9 prom act,NPC1 prom act,SMN2 splice up,ELG1 genotox,FLuc modulator,Luc counter
O=C(Nc1cccnc1)c1ccc(Oc2ccccc2)cc1,?,?,-5%,4.1µM*,3.4µM*,-11%
COc1ccc2nc(NS(=O)(=O)c3ccc(NC(C)=O)cc3)sc2c1,21%,0%,2%,2%,2%,2%
Cc1ccc(-c2cn3cccc(C)c3n2)cc1NS(=O)(=O)c1ccccc1,.,.,23%,.,17µM*,.
O=C(COc1ccc2c(c1)OCO2)Nc1cccc(F)c1,-1%,14%,.,13µM*,9.5µM*,.
CCNc1nc(N)nc(-c2cc(Cl)ccc2O)n1,1.3µM*,4µM*,11µM*,?,1.7µM*,-1%
COc1ccc(/C=C2/N=C3CCCCCN3C2=O)cc1,-3%,-1%,0%,?,17µM*,-1%
Cc1ccc(-n2c(O)c(/C=N/Nc3ccc(S(=O)(=O)N4CCOCC4)cc3[N+](=O)[O-])c3ccccc3c2=O)c(C)c1,-15%,-7%,-99%,-14%,24µM*,?
CC(=O)c1ccc2c(c1)C1C=CCC1C(c1ccncc1)N2 (stereo unspecified),10%,26%,15%,5%,17µM*,-8%
O=c1c2cc(-c3ccccc3)sc2ncn1-n1cccc1,1.8µM*,1.8µM*,?,?,-18%,-7%
O=C(c1ccc(F)cc1)c1ccc(N2CCCCC2)cc1,2.5µM*,2.8µM*,.,?,6.7µM*,.
COC(=O)/C(=C1/Oc2ccc(C)cc2S1)C(F)(F)F,22%,12%,6%,?,?,-10%
CCOC(=O)CNC(=O)CSc1nc(-c2ccc(OC)cc2)ns1,17%,5%,6%,0%,12µM*,0%
CCOC(=O)CC(NC(=O)c1cc2cc(Br)cc(OC)c2oc1=O)c1ccc(OC)cc1 (stereo unspecified),.,.,-2%,.,-7%,.
CNC(=O)Cn1nc(C)c2ccccc2c1=O,4.5µM*,2%,17%,0%,-1%,2%
COc1cc(NC(=O)c2ccc3c(c2)OCCO3)ccc1NC(=O)c1ccccc1Cl,-1%,10%,.,12%,-2%,.
CCc1ccc(NC(=O)CSC2=Nc3ccccc3C3=NC(CCC(=O)NCc4cccs4)C(=O)N23)cc1 (stereo unspecified),.,.,.,.,-2%,.
CN(C)c1ccc(/C=C/c2nc3ccccc3c(=O)n2CCO)cc1,9%,15%,.,-2%,-15%,.
CCc1ccc(NC(=O)CC2C(=O)N(c3cccc(OC)c3)C(=O)N2Cc2ccc(F)cc2)cc1 (stereo unspecified),.,.,.,.,-2%,.
Cc1cc(C(=O)N/N=C2\CC(=O)c3ccccc32)c(C)n1-c1ccccc1,3.5µM*,?,10µM*,?,2.7µM*,-24%
O=C(CSc1nnc(COc2ccccc2Cl)o1)Nc1ccccc1,-4%,-2%,.,1%,?,.
O=C(CSc1nnc(NCc2ccccc2)s1)NC1CCS(=O)(=O)C1 (stereo unspecified),-13%,0%,.,0%,17µM*,.
CC(=O)NCc1ccc2[nH]c(C)cc2c1,-3%,-1%,2%,7%,-2%,2%
NC(=O)c1c(NC(=O)c2ccc([N+](=O)[O-])o2)sc2c1CCCC2,11%,15%,.,1%,-15%,.
Cc1ccccc1NC(=O)CSc1nc(-c2ccccc2)cn1-c1ccccc1F,.,.,.,.,5%,.
CCCOC(=O)c1ccc(OCC(O)Cn2c(C)nc3ccccc32)cc1 (stereo unspecified),-31%,-22%,-88%,10µM*,3%,1%
COc1ccc(-c2[nH]c(-c3cccc(OC)c3)nc2SCC(=O)Nc2ccc3c(c2)OCO3)cc1,.,.,1%,.,-9%,.
Cc1nn(-c2ccccc2)c(C)c1C(=O)OCC(=O)Nc1ccccc1,?,?,.,11%,9.5µM*,.
O=C(NC1CC1)c1sc2cc(F)ccc2c1Cl,?,23%,.,?,9.5µM*,.
CC(C)C(=O)Nc1nnc(CCc2ccccc2)s1,1%,15%,.,12%,2%,.
